Holding throughout (experiment): PBM binding z-score (relative to random genomic background probes); higher = stronger binding; sequences stand for … in GC…GCGATTGACAGCGTAGAATGAAGG
Assay [1] has as its system FXR:RXRa (NR concentration 270 nM, RXRa partner concentration 90 nM). The method in brief:
(§1)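 The probes on custom Agilent 4×180K protein-binding microarrays were double-stranded, with 34-nt variable regions bearing direct-repeat seeds, single-nucleotide variants, half-site ablations and random human genomic background sequences. Incubation lasted 1 h with ligand-free nuclear receptor dimers in PBS pH 7.4, 2% milk, 0.02% Triton X-100, 1 mM DTT, 0.2 mg/mL BSA and 0.4 mg/ml salmon testes DNA. Antibodies against each partner (one per run) detected bound dimers, and fluorescence scans were regression-normalized. Binding z-scores take the random background probes as reference.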

In assay [2] the test system is LXRa:RXRa (NR concentration 270 nM, RXRa partner concentration 90 nM). The gist of the method: as §1
Assay [3] deals with LXRa homodimer (NR concentration 270 nM). The method in brief: as §1
In assay [4] the test system is LXRb:RXRa (NR concentration 270 nM, RXRa partner concentration 90 nM). The method in brief: as §1
For assay [5], the system named is LXRb homodimer (NR concentration 270 nM). The gist of the method:
as §1

Assay [6] concerns PPARa:RXRa (NR concentration 270 nM, RXRa partner concentration 90 nM). The gist of the method:
as §1

Assay [7] relates to PPARg:RXRa (NR concentration 180 nM, RXRa partner concentration 90 nM). The gist of the method:
as §1

The subject of assay [8] is PPARg:RXRa 270nM:90nM, anti-RXR (NR concentration 270 nM, RXRa partner concentration 90 nM). The method in brief: as §1
The subject of assay [9] is PPARg:RXRa 30nM:10nM, anti-RXR (NR concentration 30 nM, RXRa partner concentration 10 nM). The gist of the method: as §1
For assay [10], the system named is PPARg:RXRa 90nM:30nM, anti-RXR (NR concentration 90 nM, RXRa partner concentration 30 nM). The gist of the method: as §1

Among the data in the supplement of paper PMC6555819 are PBM binding z-score values, retold here.

For the sequence CTCGAAAGGTCGTGCTCAGGTGCGTATACCAAAC, the PBM binding z-score was 4.69 in [1]; 3.72 in [2]; 0.109 in assay [3]; 2.86 in assay [4]; -0.0235 in [5]; 4.57 in [6]. The PBM binding z-score in assay [7] turned out to be 1.84; in assay [8], 3.16; in assay [9] it was 0.473; in assay [10], 2.05.

Turning to TCTAGCAGGCCAGAGCGTCACTCAAGAGGTACGG, the PBM binding z-score is -0.546 in assay [1]; -0.726 in assay [2]; -0.841 in [3]; -1.08 in assay [4]; -1.75 in [5]; -0.0685 in assay [6]. Further, the PBM binding z-score in [7] amounted to 0.266; in assay [8], 0.612; in assay [9], 1.11; in [10], 0.674.

For the sequence CGTCCAAGGTCAATGCTATGTCAGTGAAAGCATT, the PBM binding z-score in assay [1] turned out to be 6.33; in assay [2], 4.8; in assay [3], 0.645; in assay [4] it was 3.67; in [5], 0.692; in assay [6], 4.99. The PBM binding z-score in assay [7] came out at 3.66; in assay [8], 4.41; in [9], 1.02; in assay [10], 2.95.

For CAAACTAGGTCACGAAAAGTCAAAGTCGAATGAC, the PBM binding z-score in assay [1] amounted to 4.52; in assay [2], 5.32; in assay [3] it was 0.989; in [4], 3.22; in assay [5] it was 0.716; in assay [6], 5.53. Also, the PBM binding z-score in assay [7] is 9.43; in [8], 7.43; in assay [9], 5.91; in assay [10], 7.51.

As to TCTAGCAGGCCAGAGGGGCACTCAAGAGGTACGG, the PBM binding z-score in [1] is -0.239; in assay [2] it was -0.393; in assay [3] it was -0.689; in assay [4], -0.334; in [5], -0.644; in assay [6], 0.22. In addition, the PBM binding z-score stood at 0.662 in assay [7], 1.41 in assay [8], 1.64 in assay [9] and 1.51 in assay [10].

As to CCTTACGGGTCACTCCAGGTTATAGCATCGGAGT, the PBM binding z-score in assay [1] came to 4.9; in [2], 7.65; in [3] it was 1.97; in [4], 5.36; in [5] it was 0.226; in [6], 4.64. In addition, the PBM binding z-score in assay [7] came out at 3.53; in [8] it was 3.74; in assay [9] it was 1.18; in assay [10], 2.57.

In the case of CGAACGAGGGCATGAGTTGATAGAAAATGCCGAT, the PBM binding z-score in [1] was 0.363; in assay [2], 0.324; in [3] it was -0.393; in assay [4], 0.256; in assay [5], -0.832; in assay [6], 1.58. Moreover, the PBM binding z-score in assay [7] came to 1.42; in [8] it was 1.33; in assay [9], 0.36; in [10], 0.956.

On to ACTTACGGGTCAACGAGTTTATAGCACGCGTATA, for which the PBM binding z-score in assay [1] was found to be 6.09; in assay [2], 4.46; in assay [3], 1.02; in assay [4] it was 4.03; in assay [5], 0.714; in assay [6], 5.4. Moreover, the PBM binding z-score in [7] amounted to 5.37; in [8] it was 5.02; in assay [9], 2.4; in assay [10], 4.12.

As for AGAACGAGGTCAATGAGTTGATAGCACGGGTGGC, the PBM binding z-score came out at 7.39 in [1]; 5.21 in assay [2]; 0.873 in [3]; 4.04 in [4]; 1.3 in assay [5]; 5.6 in [6]. For the same sequence, the PBM binding z-score in assay [7] was found to be 6.36; in assay [8], 6.01; in assay [9] it was 3.19; in assay [10], 5.11.

CGTCCAAGGTCATAGGAGGTCAGAGAAGACAGAT: the PBM binding z-score was determined as 8 in assay [1]; 7.71 in assay [2]; 5.01 in assay [3]; 6.38 in assay [4]; 0.877 in [5]; 6.27 in assay [6]. For the same sequence, the PBM binding z-score was 6.35 in assay [7], 6.19 in [8], 2.71 in assay [9] and 5.09 in assay [10].

In the case of CTTCAAAGTTCAACTAAGGTAACGTAAAGCACGC, the PBM binding z-score in assay [1] amounted to 7.28; in [2] it was 6.39; in assay [3], 5.24; in assay [4], 4.06; in [5], 2.56; in assay [6], 5.12. The PBM binding z-score was found to be 3.32 in assay [7], 4.03 in assay [8], 1.49 in assay [9] and 3.06 in [10].

For the sequence CCTCACGGGTCACTGACAGGTTATAGCATTTGGA, the PBM binding z-score in assay [1] was 4.72; in assay [2], 3.72; in assay [3] it was 0.511; in assay [4], 3.24; in assay [5] it was -0.196; in assay [6], 4.66. Further, the PBM binding z-score in assay [7] turned out to be 3.37; in assay [8], 3.34; in assay [9] it was 0.625; in [10], 1.85.
